This test has as its system VDR:RXRa (NR concentration 270 nM, RXRa partner concentration 90 nM). As to the kind of experiment: PBM binding z-score (relative to random genomic background probes); higher = stronger binding; sequences stand for … in GC…GCGATTGACAGCGTAGAATGAAGG
The protocol: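 Protein-binding microarray (Agilent 4x180K custom design, double-stranded 60-nt probes: 5' GC cap, 34-nt variable region, 24-nt constant primer region; full probe sequence given). Purified or IVT nuclear receptor:RXRα heterodimers (3:1 NR:RXRα, mostly 270:90 nM) or homodimers were incubated for 1 h in PBS with 2% milk and no ligand, then detected with Alexa488 antibodies. Fluorescence from o1-orientation probes (~5 replicates averaged) was converted to z-scores against 500 random hg19 background probes. Variable regions are seed direct-repeat (DR0–DR5) sites, all their single-nucleotide variants and half-site ablations.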
For the sequence TGAATAAGGTTATAAGATCAGGGAACGTTGCAAA, the PBM binding z-score turned out to be 0.743.

For the sequence CGTCCAAGGTCATAGGAGGTTAGTGAAGACAGAT, the PBM binding z-score came to 5.

ATCTCTAGGAAACCAAGTTCAGTGAATGCCGAAC registered a PBM binding z-score of 1.49.

As to GCTAGTTGGTCAATAAAAGGTCACACACCGGTCG, the PBM binding z-score stood at 4.16.

ATCTCTAGGTAAGACTCAGTTCAATGAAGAACGC came in with a PBM binding z-score of 1.07.

CGTCAAAGTTTAAGGTAACGTAACAGAAAGCAGC had a PBM binding z-score of 0.3.

Sequence TTACCAAGGTGATGGTCGTTGATCCCTCTGTAGA came in with a PBM binding z-score of -0.193.

The sequence CGTCCAAGGTCTAAGGTCAGTGAAGAGATGACGG yielded a PBM binding z-score of 1.73.

ACTATTAGTTTAGACGAGGGCAACCGATAGGTTG gave a PBM binding z-score of 0.8.

CCGACTGGGGCAAGGCTACCATAACGCACAGCCA yielded a PBM binding z-score of -0.501.

In the case of CCTTCTGGGCCAAAAAGGTCATTGATGCCGATAA, the PBM binding z-score is 4.86.

On to TCTTGTAGATCAACAGGAGGTTTAGAAAGATCGA, for which the PBM binding z-score is 0.171.

GCAGACAGGTGAAACGCAGATAACTCAGGGTGGC yielded a PBM binding z-score of -0.407.

For the sequence CGAACGAGGGCATGAGTTGATGGCAAATGCCGAT, the PBM binding z-score came to 1.34.

Sequence CAGCCTAGGACAGGGCCAGTATAGGAGGAACGTT registered a PBM binding z-score of -0.833.

As to TCTTGTAGATCAGCAGGTTAACAAAGCTGGCCAA, the PBM binding z-score was 0.696.

As for GCATGTAGATCAAGGTTAAGAAAGACTAAGCTAA, the PBM binding z-score was 0.22.

The sequence CGAACTAGGTCAAGGACACTGAATCTCCGCACGC yielded a PBM binding z-score of 1.57.

In the case of CCTAGTGGGCCACGAAAGGTCATTGATTCAGTGA, the PBM binding z-score stood at 4.05.

For the sequence TCTGCTAGGTCAACGATGGTCCGCTAATCTGCTA, the PBM binding z-score amounted to 1.14.

CCTTACGGGTCACTGACAGGTTATATCATTTGGA showed a PBM binding z-score of 3.81.

Take AGAATGAGGTTACCACAGATCAGGGAAACGCTTG: the PBM binding z-score stood at 1.23.

Consider TCTACTTGGTCAAAGGTCACACACTCGAAATGCG, for which the PBM binding z-score worked out at 5.28.

The sequence ACAGACAGGTGATGAGGGTAACTCAGGCTATCAT returned a PBM binding z-score of 0.16.

With CCAACTGGGCCATCAGGTCATTGATATCAACGTT, the PBM binding z-score was found to be 1.98.

The sequence ATCGAAAGGTCGCCGAGGTGAGTATACACCGTTT showed a PBM binding z-score of 5.39.

Sequence GCTTGTAGACCAAGGTTAAGAAAGACTAAGCTAA had a PBM binding z-score of 0.0143.

Sequence TCTTGTAGATCAGCAGGTTAAGATAGCTGGCCAA gave a PBM binding z-score of 0.44.

For TCTAGTTGGTTAAAGGTCACACACTCGAAATGCG, the PBM binding z-score was found to be 4.86.

For the sequence TAGCCTATGTCATTGGGCCAGTATAGTACGCATC, the PBM binding z-score is -0.316.

GCTAGTTGGTCATTAAAAGGTCACACACCGGTCG returned a PBM binding z-score of 4.42.

CGTCAAATTTCAACTAAGGTAACGTAAAGCACGC: the PBM binding z-score stood at 0.709.

For the sequence CCGCCTGGGGCAAAGGTTACCATACTCAGTACGA, the PBM binding z-score is 1.48.

As for ATATCTAGGTAAAGATAGTTCAGTGAATGCAAAT, the PBM binding z-score is 0.986.

Take TAGCCTAGGTCATTCAGGGGCCGGTATAGAAAGC: the PBM binding z-score was found to be 2.63.

The sequence GTACCAAGGTGAATGGGTCGTTGATGAGTAGGCG had a PBM binding z-score of 1.06.

Take GCTCGGAGGACAAGGTCAGATCTTTGTCCGTAGA: the PBM binding z-score was found to be 1.61.

In the case of CAAACTAGGTCACAGAGGTCAAAGTACGTGCGTA, the PBM binding z-score was 7.94.

With CACGAAAGGTCGGTTGAGGTGAGTATACGGATAA, the PBM binding z-score was determined as 2.37.

Take CCTAGTTGGTCAGGAGGTCACACACCGGATATGA: the PBM binding z-score was found to be 4.06.
